hcDAF12 agonist – H. contortus DAF-12 nuclear receptor activators, primary screen, cell-based, luminescence, HEK293, lit1-tk-luc reporter; HEK293 hcDAF-12 lit1-tk-luc reporter; 0% DMSO, 100% Δ7-dafachronic acid; activation, % at 6.8 µM; 1.4% of 370,000 active;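 active = activation above the mean of all tested compounds plus 3 SD, cut at about 5.5% in these data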
DAX1 inh-1 – DAX1 (NR0B1) inhibitors, primary screen, cell-based, HEK293, Gal4-DAX1, luciferase luminescence. 0.99% of 340,000 active. HEK293 Gal4-DAX1 luciferase reporter. Nuclear receptor subfamily 0 group B member 1 (Homo sapiens), P51843. inhibition, % at 6.75 µM;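 active = inhibition above the mean over all tested compounds plus 3 SD, cut at about 4.2% in these data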;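 note: inhibition shows as a rise in luminescence from relieved DAX1 repression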
DAX1 inh-2 – DAX1 (NR0B1) inhibitors on StAR promoter, primary screen, cell-based, luminescence, SF-1 (NR5A1), full-length DAX-1. HEK293T StAR-luciferase reporter, SF-1/DAX-1 repression relief. inhibition, % at 6.8 µM. 1.1% of 370,000 active. AID 652010, 2013;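 active = inhibition above the mean over all tested compounds plus 3 SD, cut at about 3.6% in these data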;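 note: higher inhibition means more luminescence from relief of DAX-1 repression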
hgDAF12 agonist – H. glycines DAF-12 receptor agonists, primary screen, cell-based, luminescence, HEK293, GAL4 fusion, UAS-luciferase | activation, % at 6.8 µM | Nuclear hormone receptor DAF-12 (Heterodera glycines), GAL4 fusion | 1.8% of 370,000 active | HEK293 GAL4-hgDAF12 UAS-luciferase reporter, agonist luminescence; normalized to butyrate control;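 active = activation above a cutoff set at the mean of all screened compounds plus 3 SD, cut at about 10% in these data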
ssDAF12 agonist – S. stercoralis DAF-12 nuclear receptor activators, primary screen, cell-based, luminescence, HEK293, GRIP1 co-expression, lit1-tk-luc | activation, % at 6.8 µM | 1% of 370,000 active | HEK293 ssDAF-12/GRIP1 lit1-tk-luc reporter; % of 3 µM dafachronic acid response;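 active = activation above the mean over all tested compounds plus 3 SD, cut at about 0.9% in these data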
hgDAF12 conf – H. glycines DAF-12 receptor agonists, confirmation, cell-based, luminescence, HEK293, GAL4-LBD fusion. shares compounds with hgDAF12 agonist. HEK293 GAL4-hgDAF12 luciferase reporter, agonist mode; percent of butyrate response. activation, % at 6.8 µM. 80% of 3,300 active;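 active = mean activation over triplicate wells above the hit cutoff derived from the earlier primary screen, cut at about 11% in these data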
LXR ag 2 – LXR agonists, Gal4 luciferase reporter, confirmation, counter-screen for hgDAF-12 agonist project, cell-based, luminescence, HEK293, H. glycines campaign. shares compounds with hgDAF12 agonist. 24 h. activation, % at 6.8 µM. 3,300 tested, under 10 active. AID 743051, 2013;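 active = mean activation of the triplicate above a set limit carried over from the primary screen, none filed active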
Target sequence (P55055 whole entry, looked up, the tested form may be a part): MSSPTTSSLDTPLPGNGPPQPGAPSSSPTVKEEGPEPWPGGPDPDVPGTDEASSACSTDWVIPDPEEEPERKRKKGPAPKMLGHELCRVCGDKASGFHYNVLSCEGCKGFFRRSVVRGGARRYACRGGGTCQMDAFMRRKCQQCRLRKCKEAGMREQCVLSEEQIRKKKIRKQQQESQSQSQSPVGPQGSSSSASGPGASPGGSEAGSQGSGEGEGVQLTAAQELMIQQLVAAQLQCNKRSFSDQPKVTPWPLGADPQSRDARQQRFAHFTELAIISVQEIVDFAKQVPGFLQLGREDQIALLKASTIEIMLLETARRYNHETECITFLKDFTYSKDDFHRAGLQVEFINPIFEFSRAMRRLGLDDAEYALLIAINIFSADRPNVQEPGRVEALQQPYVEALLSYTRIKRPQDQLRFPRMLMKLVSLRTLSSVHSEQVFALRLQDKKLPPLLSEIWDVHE
Hits are given with their value; – = inactive; · = no result shown. An excerpt weighted towards active compounds, which were near 4.1% of everything screened.

SMILES	hcDAF12 agonist	DAX1 inh-1	DAX1 inh-2	hgDAF12 agonist	ssDAF12 agonist	hgDAF12 conf	LXR ag 2
Oc1ccc(N=Nc2c(O)ccc3ccccc23)cc1	–	–	–	–	–	·	·
COC(=O)c1sc(NC(=O)c2ccc(C)o2)nc1C	–	–	–	13.8	–	10.5	–
CCC(=O)c1ccc(OCc2ccc(C(=O)OC)cc2)cc1	–	–	–	15.7	–	15.5	–
O=C(N/N=C/c1ccccc1OC(=O)c1ccc2c(c1)OCO2)c1cccc(F)c1	–	–	–	–	–	·	·
CC(C)[C@H](NC(=O)[C@@H](N)Cc1ccccc1)C(=O)N1CCC2CCN(Cc3ccccc3)CC21 (stereo partly specified)	–	·	–	–	–	·	·
CCOC(=O)c1sc(NC(=O)Nc2ccc(F)cc2)nc1C	–	–	3.7	17.3	–	22.6	–
CCOC(=O)c1sc(NC(=O)c2cc3n(n2)C(C(F)(F)F)CC(c2ccccc2)N3)c(C(=O)OCC)c1C (stereo unspecified)	–	–	–	–	–	·	·
O=C1c2ccccc2-c2nnc(-c3ccc(F)cc3)cc21	6.0	7.1	–	15	1.4	11	–
O=C(CSc1ccccc1)NC1CCCCN(Cc2ccc(Cl)cc2)C1=O (stereo unspecified)	–	·	–	–	–	·	·
N/C(=N\OC(=O)COc1ccc(Cl)cc1Cl)c1ccncc1	–	6.2	4.0	16.1	–	21.3	–
O=C(Nc1nccs1)c1cn2ccccc2n1	5.8	–	–	15.1	–	13.9	–
COc1cccc(C(=O)Nc2nc(C)cs2)c1	–	–	–	14.6	–	13.8	–
C[C@H]1Cn2cnc(C(=O)NCC(=O)OC(C)(C)C)c2C(=O)N1	–	–	–	–	–	·	·
CC(=O)c1ccc(N=Nc2ccc(N(C)C)cc2)cc1	–	–	–	13.4	1.0	11.8	–
COc1ccc(/C=C/C2=NNC(=O)CC2)cc1	–	–	–	13.8	–	–	–
O=C(Nc1ccc(CN2CCOCC2)cc1)c1cccc(F)c1	–	–	–	15	–	14	–
Cc1cc(NC(=O)c2ccccc2)ncc1NC(=O)c1cccs1	–	–	–	–	–	·	·
Nc1nc(-c2ccc(F)cc2)cs1	–	–	–	–	–	·	·
O=C1NC(c2ccc3c(c2)OCO3)Nc2ccccc21 (stereo unspecified)	–	–	–	–	–	·	·
COC(=O)CN1C(=O)N/C(=C/c2cc(OC)c(OC)cc2C)C1=O	–	–	–	–	–	·	·
c1ccc2c(c1)CN1C(=N2)COc2ccccc2C1c1nc2ccccc2[nH]1 (stereo unspecified)	6.0	·	4.4	15.4	2.0	–	–
Cc1cc(NC(=O)COC(=O)[C@H](Cc2ccccc2)NC(=O)c2ccco2)no1	–	–	–	–	–	·	·
COc1ccc(C(=O)CSc2cc(C)[nH]c(=O)n2)cc1	–	–	3.7	14	–	11	–
Cc1ccc(C(=O)CSc2nnc(-c3ccccn3)n2-c2ccccc2)cc1	–	·	–	–	–	·	·
Cc1cc(C)n2nc(SCC(=O)Nc3ccc(F)cc3)nc2n1	–	–	–	–	–	·	·
SMILES	hcDAF12 agonist	DAX1 inh-1	DAX1 inh-2	hgDAF12 agonist	ssDAF12 agonist	hgDAF12 conf	LXR ag 2
O=C(Nc1ccc(N2CCCC2)c(Cl)c1)c1cccs1	–	–	4.0	19.9	–	18.7	–
N#CC1=C(N)Oc2c(ccc3cccnc23)C1c1ccccc1 (stereo unspecified)	–	–	–	–	–	·	·
COc1nc(-c2ccc(C)cc2)ccc1-c1noc(-c2ccco2)n1	–	–	–	–	–	·	·
COC(=O)C12C=C3CC(c4ccc(C)s4)=C3C(=O)N1Cc1[nH]c3ccccc3c1C2 (stereo unspecified)	–	·	–	–	–	·	·
COC(=O)c1ccc2nc(-c3ccc(OC)c(OC)c3)c(CC3CCCCC3)n2c1	–	·	–	–	–	·	·
COC1=C/C(=C/c2c(N)n3nc(-c4ccc(C)cc4)sc3nc2=O)C=CC1=O	6.2	–	–	13	–	–	–
CCc1ccc(NC(=O)Nc2cccs2)cc1	–	–	–	14.3	–	18.1	–
COc1ccc(NC(=O)N(C)[C@H]2C[C@H]3c4[nH]c5c(-c6ccccc6)cccc5c4CCN3C(=O)[C@H]2[C@H](C)O)cc1	–	·	–	–	–	·	·
CCc1ccn2cc(-c3ccc4c(c3)OCO4)nc2c1	–	·	–	–	–	·	·
CC1CCCC(C)N1C(=O)COC(=O)c1c[nH]c2ccccc12 (stereo unspecified)	–	–	–	–	–	·	·
Cc1cccc(-c2nnc(SCC(=O)Nc3ccc(OCc4ccccc4)cc3)n2Cc2ccco2)c1	–	·	–	–	–	·	·
O=C1NC[C@H](CCCCN2C[C@H](Cc3ccccc3)N(CCC3CCCCC3)C(=O)C2=O)N(CC2CCCCC2)C1=O	–	·	–	–	–	·	·
O=C(COC(=O)c1ccccc1C(=O)c1ccccc1)NCc1ccc(F)cc1	–	–	–	15.8	–	–	–
O=C(NCc1ccccc1Cl)[C@H]1CCCN1C(=O)[C@H]1CCCN1C(=O)c1ccccc1	–	·	–	–	–	·	·
Nc1c(C=C2C=CC(=O)C=C2)c(=O)nc2sc(CC(=O)N3CCOCC3)nn12	–	–	–	–	–	·	·
CC(=O)/C=C(/C)NC(Cc1c[nH]c2ccccc12)C(=O)O (stereo unspecified)	–	–	–	–	–	·	·
Cc1cc(C(=O)Nc2ccc3c(c2)OCCO3)ccc1[N+](=O)[O-]	–	–	–	18	–	12	–
ON=C(c1ccccc1)c1ccc2c3c(cccc13)CC2	–	–	–	–	–	·	·
O=C(Nc1ccc(F)cc1)OCc1cn(Cc2ccccc2F)nn1	–	·	–	–	–	·	·
Cc1cc(C(=O)Nc2cnc3ccccc3c2)ccc1[N+](=O)[O-]	–	–	–	15	–	17	–
CCCNC(=O)Nc1ccc2c(c1)OC[C@H](C)N(C(=O)C1CCCCC1)C[C@@H](C)[C@H](OC)CN(C)C2=O	–	·	–	–	–	·	·
CC1(C(=O)NCc2ccc3c(c2)OCO3)CCN1Cc1csc2ccccc12 (stereo unspecified)	–	·	–	–	–	·	·
Cc1nc2c(ccc3nc(NC(=O)C4CC4)sc32)s1	–	–	–	14.8	–	12.3	–
Cc1cccc(C)c1NC(=O)C1C(c2ccc3c(c2)OCO3)=Nc2ccccc2N1C(=O)c1ccccc1 (stereo unspecified)	–	·	–	–	–	·	·

Screening data: PubChem BioAssay, The Scripps Research Institute Molecular Screening Center
